In PubChem BioAssay (NCI) one finds growth inhibition data, which are given here for 20 compounds.

About 79,000 compounds went through this panel and 15% of them were active in at least one assay; those are over-represented in the sample as a whole. Values without a mark were called inactive. Calls of active or inactive are those of the source. Rule as the data show it: active = growth inhibition above about 70%; inactive = the rest.

Assay [1] is described as follows: NCI Yeast Anticancer Drug Screen. Data for the rad50 strain (AID 155).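 Also: 0% = growth of vehicle-only cultures of the same strain.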 The note with it: S. cerevisiae rad50 strain growth inhibition, stronger effect = higher value; at 50.0 µM unless noted. The essentials:
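Vehicle-treated cultures provide the reference for the growth inhibition reported for compound-exposed, repair-deficient yeast.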

Assay [2] can be described thus: NCI Yeast Anticancer Drug Screen. Data for the mec2-1 strain (AID 157). The note with it: S. cerevisiae mec2-1 strain, stronger effect = higher value; at 50.0 µM unless noted. The essentials: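 mec2-1 yeast strain, carrying an alteration in DNA damage repair or cell cycle control, was exposed to compounds; growth inhibition was measured relative to vehicle-treated controls.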

A short description of assay [3]: NCI Yeast Anticancer Drug Screen. Data for the sgs1 mgt1 strain (AID 161).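 Also: 0% = growth of cultures given vehicle only.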 The following applies: S. cerevisiae sgs1 mgt1 strain, stronger effect = higher value; at 50.0 µM unless noted. The essentials: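 This yeast growth screen uses a strain with defined DNA-repair lesions; compound-treated growth is compared with vehicle-treated growth.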
Assay [4] can be described thus: NCI Yeast Anticancer Drug Screen. Data for the cln2 rad14 strain (AID 165).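 Also: 0% = growth equal to vehicle treated cultures.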 The note with it: S. cerevisiae cln2 rad14 strain, stronger effect = higher value; at 50.0 µM unless noted. Put shortly:
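Yeast carrying cln2 and rad14 alterations (cell cycle control and DNA damage repair) were exposed to compounds. Growth inhibition was measured against vehicle-treated controls.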

Assay [5] is described as follows: NCI Yeast Anticancer Drug Screen. Data for the bub3 strain (AID 167). The note with it: S. cerevisiae bub3 mutant strain, stronger effect = higher value; at 50.0 µM unless noted. Put shortly: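 Mutant yeast screening strain plus compound; vehicle-treated cultures serve as the 0% inhibition reference.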
Assay [6] in a line: NCI Yeast Anticancer Drug Screen. Data for the mlh1 rad18 strain (AID 175). The note with it: S. cerevisiae mlh1 rad18 strain growth inhibition, stronger effect = higher value; at 50.0 µM unless noted. Put shortly:
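Growth inhibition of the yeast strain was measured after compound exposure and expressed relative to vehicle-treated controls. The strain carries defined defects in DNA damage repair.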

As for `CC(C)=C1C2CCC1C(CO)C2CO` (stereo not given), the growth inhibition in assay [1] was 4.95%; in assay [2], -8.45%; in assay [3], -13.5%; in assay [4] it was -102%; in assay [5], -2.4%; in assay [6], -15.7%.

For `CCCCC/C(=N\c1nc[nH]c1C(N)=O)OCC`, the growth inhibition in assay [1] was -29.9%; in assay [2], -12.9%; in assay [3], -37.9%; in assay [4], -7.1%; in assay [5] it was -27.8%; in assay [6], -25.6%.

In the case of `O=C(/C(=C/c1ccccc1)c1ccccc1)N1c2ccccc2CC1c1c[nH]c2ccccc12` (stereo not given), the growth inhibition is 17.4% in assay [1]; 15.2% in assay [2]; -10.9% in assay [3]; 19.1% in assay [4]; 3.3% in assay [5]; 23.8% in assay [6].

Consider `COc1cc(C(=O)O)cc(I)c1OC`, for which the growth inhibition was -3.3% in assay [1]; 25.1% in assay [2]; 3.95% in assay [3]; -15.4% in assay [4]; -4.55% in assay [5]; -8.95% in assay [6].

For `CC1=CP(=O)(c2ccccc2)CC1` (stereo not given) (tested in a mixture with another compound), the growth inhibition in assay [1] is -12.2%; in assay [2], -9.2%; in assay [3] it was 6.2%; in assay [4] it was -9.85%; in assay [5], -10.4%; in assay [6], 1.2%.

As for `CC1CC(Nc2ccc(Br)cc2)N(C(=O)c2ccc(Br)cc2)O1` (stereo not given), the growth inhibition is -25.9% in assay [1]; -1.2% in assay [2]; 25.5% in assay [3]; 5.65% in assay [4]; -35% in assay [5]; -2.8% in assay [6].

Take `O=c1c(O)c(-c2cc(O)c(O)c(O)c2)oc2cc(O)cc(O)c12`: the growth inhibition in assay [1] was 13.7%; in assay [2], -21.1%; in assay [3], 7.55%; in assay [4], 1.1%; in assay [5], 14.5%; in assay [6], -8.55%.

On to `O=C(NCC1CC1)c1cccs1`, for which the growth inhibition in assay [1] is -41.4%; in assay [2], -50.9%; in assay [3] it was -18.9%; in assay [4] it was -23.6%; in assay [5] it was -21.6%; in assay [6] it was -50.4%.

As to `O=C1NCCCc2nonc21`, the growth inhibition in assay [1] was 18.9%; in assay [2], 16.4%; in assay [3] it was 7.9%; in assay [4], 4%; in assay [5] it was 4%; in assay [6] it was 5.2%.

As for `CC(C)(CO)CNC(=O)C(C)(C)CO`, the growth inhibition in assay [1] is 7.8%; in assay [2] it was 14.1%; in assay [3], -5%; in assay [4], 21.1%; in assay [5], 16.8%; in assay [6], -4.4%.

In the case of `Fc1ccc2c(c1)-c1ccccc1C2`, the growth inhibition in assay [1] is -0.1%; in assay [2], -14.6%; in assay [3], -2.65%; in assay [4], 4.95%; in assay [5] it was -0.95%; in assay [6], -19.6%.

Turning to `O=C1c2ccccc2C(=O)N1CCCCCCCCCCN1C(=O)c2ccccc2C1=O`, the growth inhibition in assay [1] is 33%; in assay [2], -10.3%; in assay [3] it was 17.3%; in assay [4] it was 2.75%; in assay [5] it was -3.75%; in assay [6], -7.15%.

For `COCCN(CCOC)C(=O)Nc1ccc(Cl)cc1`, the growth inhibition in assay [1] was 4.6%; in assay [2] it was 5.5%; in assay [3] it was 10.4%; in assay [4], 4.5%; in assay [5], 0.8%; in assay [6] it was 9.75%.

`O=C(O)CC1NC(/C(=C/c2ccccc2O)NC(=O)c2ccccc2)OC1=O` (stereo not given): the growth inhibition in assay [1] is -1.5%; in assay [2] it was -5.85%; in assay [3] it was 15.5%; in assay [4], -5.95%; in assay [5], 15.2%; in assay [6], -28.7%.

As for `O=C1NC(=O)C2(CCCC2)N1`, the growth inhibition was -9.4% in assay [1]; 8.05% in assay [2]; 2.8% in assay [3]; -74% in assay [4]; 7.45% in assay [5]; -37.9% in assay [6].

With `c1cc2c(cc1C1=NNC(c3ccc4c(c3)OCO4)=NN1)OCO2`, the growth inhibition in assay [1] is -13.3%; in assay [2], 10.2%; in assay [3] it was -7.45%; in assay [4] it was 1.4%; in assay [5], -4.95%; in assay [6], -3.05%.

Take `CC(C)(C)OC(=O)NNS(=O)(=O)CCC(NC(=O)OCc1ccccc1)C(=O)OCc1ccccc1` (stereo not given): the growth inhibition was 46.7% in assay [1]; 93.2% (active) in assay [2]; 51.1% in assay [3]; 86.5% (active) in assay [4]; 94.5% (active) in assay [5]; 95.6% (active) in assay [6].

For `O=C(N1CCN(C(=O)S(=O)(=O)c2ccccc2)CC1)S(=O)(=O)c1ccccc1`, the growth inhibition in assay [1] is 29.9%; in assay [2], -16.9%; in assay [3], 19.8%; in assay [4], 20.1%; in assay [5] it was 1.85%; in assay [6], -3.55%.

Turning to `CC(/C(=N/O)c1ccccc1)N1C(=O)c2ccccc2C1=O` (stereo not given), the growth inhibition in assay [1] is -31.1%; in assay [2], -12.9%; in assay [3] it was -4.5%; in assay [4], -27.1%; in assay [5] it was -3.95%; in assay [6], 5.7%.

`Cc1ccc(NC(=S)N2CCCC(C)C2)cc1C` (stereo not given): the growth inhibition in assay [1] is -1.15%; in assay [2], -9.85%; in assay [3] it was 6.15%; in assay [4] it was -7.3%; in assay [5], 6.15%; in assay [6], -23.6%.
